For 15 molecules, composite z-score and z-score results are on record in PubChem BioAssay.

For assay [1], the system named is PRMT1 (protein arginine N-methyltransferase 1). The assay is described as follows: PRMT1 binders on small-molecule microarrays, primary screen, biochemical, small-molecule microarray, 635 nm fluorescence (AID 1088).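 Also: binding of Prmt1 protein to compounds spotted on small-molecule microarray slides.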 Conditions: small-molecule microarray binding, higher = more signal.
Assay [2] in a line: yeast growth modulation, basal conditions, primary screen, YJM789 clinical isolate, OD600, 24 h (AID 1089).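 Also: growth of clinical yeast isolate S. cerevisiae YJM 789 seeded 1000 cells per well; test concentration not given here.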 Conditions: S. cerevisiae YJM789 growth, higher = more signal, called active from +8 up or from −8 down.
Assay [3] is described as follows: fission yeast growth modulation, primary screen, strain 972, OD600, 24 h, no modulator (AID 1090).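 Also: basal condition with compound alone and no growth modifier present; test concentration not given here.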 Conditions: S. pombe 972 growth, higher = more signal, called active from +8 up or from −8 down.
A short description of assay [4]: S. cerevisiae growth modulation with rapamycin, primary screen, strain BY4716, OD600, 96 h (AID 1091). Also: test concentration not given here. Conditions: higher = more signal, called active from +8 up or from −8 down.
Assay [5] deals with Torsin-1A-interacting protein 2 (Homo sapiens) (UniProt Q8NFQ8). Kind of assay: LULL1 binders on small-molecule microarray, primary screen, cell lysate, human LULL1 lysate, 635/667 nm fluorescence (AID 1092).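 Also: probe is lysate of COS7 cells overexpressing human LULL1; score merges per-feature 667 nm fluorescence with signal-to-noise.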 Conditions: hLULL1 lysate binding, 635 nm fluorescence, higher = more signal.
Assay [6] is described as follows: E. coli growth modulation, two-sided OD650, primary screen, E. coli filamentation project, strain DRC41, 24 h (AID 1093).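 Also: MC1000 strain lacking acrAB efflux and sulA so SOS filamentation is blocked; test concentration not given here.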 Conditions: OD650, 24 h, higher = more signal, called active from +8 up or from −8 down.
Assay [7] is described as follows: small-molecule microarray binders of probe aLefty2, primary screen, biochemical, biotinylated probe, 635/667 nm fluorescence (AID 1094).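 Also: score merges spot fluorescence near 667 nm with spot signal-to-noise ratio.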 Conditions: higher = more signal.
Assay [8] deals with Noggin (protein binding on small-molecule microarray). Kind of assay: Noggin binders on small-molecule microarray, primary screen, biochemical, 635/667 nm fluorescence (AID 1095).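 Also: score merges 667 nm feature fluorescence with signal to noise over triplicate slides.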 Conditions: 635 nm fluorescence, higher = more signal.
Assay [9] deals with Neurogenic locus notch homolog protein 3 (Homo sapiens) (UniProt Q9UM47). The assay is described as follows: NOTCH3 binders on small-molecule microarray, primary screen, biochemical, 635/667 nm fluorescence (AID 1096). Conditions: NOTCH3 binding, 635 nm fluorescence, higher = more signal.
The nature of assay [10]: small-molecule microarray binders of probe aEGFR, primary screen, biochemical, biotinylated probe, 635/667 nm fluorescence (AID 1097).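 Also: probe is a biotinylated anti-EGFR antibody binding compounds printed on slides; score combines fluorescence near 667 nm and signal to noise of each spot.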 Conditions: higher = more signal.

Activity calls are given as the source filed them.

Sequence of Neurogenic locus notch homolog protein 3 (Homo sapiens) (Q9UM47 whole entry, looked up): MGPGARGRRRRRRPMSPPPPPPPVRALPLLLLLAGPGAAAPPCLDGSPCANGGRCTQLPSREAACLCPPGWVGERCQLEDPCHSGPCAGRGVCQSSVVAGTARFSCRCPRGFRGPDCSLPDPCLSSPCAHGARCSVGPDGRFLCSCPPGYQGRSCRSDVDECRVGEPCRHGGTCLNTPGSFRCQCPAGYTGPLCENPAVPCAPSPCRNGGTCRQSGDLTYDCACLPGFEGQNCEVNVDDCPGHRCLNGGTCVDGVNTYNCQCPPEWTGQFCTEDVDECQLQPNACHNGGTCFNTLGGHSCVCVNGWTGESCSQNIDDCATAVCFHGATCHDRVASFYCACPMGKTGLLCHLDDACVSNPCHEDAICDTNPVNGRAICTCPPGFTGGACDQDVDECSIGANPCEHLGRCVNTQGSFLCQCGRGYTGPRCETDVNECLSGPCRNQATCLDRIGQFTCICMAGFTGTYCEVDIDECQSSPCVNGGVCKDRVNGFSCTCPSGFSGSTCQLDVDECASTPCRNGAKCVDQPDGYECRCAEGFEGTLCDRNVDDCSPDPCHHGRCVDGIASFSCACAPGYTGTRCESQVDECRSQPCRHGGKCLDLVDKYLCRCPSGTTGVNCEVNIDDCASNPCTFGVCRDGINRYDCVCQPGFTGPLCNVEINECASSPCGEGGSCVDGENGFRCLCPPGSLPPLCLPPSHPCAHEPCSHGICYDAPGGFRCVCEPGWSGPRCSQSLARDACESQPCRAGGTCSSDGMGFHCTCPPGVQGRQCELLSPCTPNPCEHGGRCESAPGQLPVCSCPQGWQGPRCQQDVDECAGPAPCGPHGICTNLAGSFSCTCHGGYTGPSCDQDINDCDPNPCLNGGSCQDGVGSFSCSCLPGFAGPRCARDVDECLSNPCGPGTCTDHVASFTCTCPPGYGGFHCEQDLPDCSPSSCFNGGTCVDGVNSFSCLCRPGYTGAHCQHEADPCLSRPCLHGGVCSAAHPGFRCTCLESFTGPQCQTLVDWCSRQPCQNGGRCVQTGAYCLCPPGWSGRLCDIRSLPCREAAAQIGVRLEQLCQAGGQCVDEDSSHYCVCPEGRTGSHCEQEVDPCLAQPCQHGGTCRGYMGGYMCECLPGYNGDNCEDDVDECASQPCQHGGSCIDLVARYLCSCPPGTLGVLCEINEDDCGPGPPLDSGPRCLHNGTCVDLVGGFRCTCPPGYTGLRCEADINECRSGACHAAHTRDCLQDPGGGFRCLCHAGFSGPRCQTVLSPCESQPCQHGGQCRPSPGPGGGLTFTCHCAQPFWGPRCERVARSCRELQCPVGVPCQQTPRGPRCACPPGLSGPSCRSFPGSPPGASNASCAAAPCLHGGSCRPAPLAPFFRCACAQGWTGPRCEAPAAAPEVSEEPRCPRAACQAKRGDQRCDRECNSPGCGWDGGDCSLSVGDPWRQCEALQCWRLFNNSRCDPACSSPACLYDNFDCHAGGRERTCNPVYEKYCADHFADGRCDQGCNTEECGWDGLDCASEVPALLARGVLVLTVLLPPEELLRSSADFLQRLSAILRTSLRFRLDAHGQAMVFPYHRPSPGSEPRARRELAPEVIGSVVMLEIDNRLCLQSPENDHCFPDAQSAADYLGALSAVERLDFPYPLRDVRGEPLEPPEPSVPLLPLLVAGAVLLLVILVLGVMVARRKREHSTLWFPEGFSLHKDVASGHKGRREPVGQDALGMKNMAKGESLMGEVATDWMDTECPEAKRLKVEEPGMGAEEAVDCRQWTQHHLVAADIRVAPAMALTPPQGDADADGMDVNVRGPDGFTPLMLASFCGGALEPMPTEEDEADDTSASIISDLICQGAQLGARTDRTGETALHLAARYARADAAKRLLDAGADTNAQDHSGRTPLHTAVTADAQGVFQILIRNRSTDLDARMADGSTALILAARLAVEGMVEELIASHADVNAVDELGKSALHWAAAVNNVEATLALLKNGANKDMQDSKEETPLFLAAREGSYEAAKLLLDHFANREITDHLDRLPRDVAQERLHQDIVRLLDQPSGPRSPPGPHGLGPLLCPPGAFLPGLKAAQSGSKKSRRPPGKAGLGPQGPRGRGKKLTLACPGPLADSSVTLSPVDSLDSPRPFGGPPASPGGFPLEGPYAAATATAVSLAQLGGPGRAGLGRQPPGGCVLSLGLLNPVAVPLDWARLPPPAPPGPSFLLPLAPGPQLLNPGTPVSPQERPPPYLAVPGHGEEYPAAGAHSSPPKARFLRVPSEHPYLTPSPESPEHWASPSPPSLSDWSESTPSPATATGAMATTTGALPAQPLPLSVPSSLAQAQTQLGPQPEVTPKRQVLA
Sequence of Torsin-1A-interacting protein 2 (Homo sapiens) (Q8NFQ8 whole entry, looked up): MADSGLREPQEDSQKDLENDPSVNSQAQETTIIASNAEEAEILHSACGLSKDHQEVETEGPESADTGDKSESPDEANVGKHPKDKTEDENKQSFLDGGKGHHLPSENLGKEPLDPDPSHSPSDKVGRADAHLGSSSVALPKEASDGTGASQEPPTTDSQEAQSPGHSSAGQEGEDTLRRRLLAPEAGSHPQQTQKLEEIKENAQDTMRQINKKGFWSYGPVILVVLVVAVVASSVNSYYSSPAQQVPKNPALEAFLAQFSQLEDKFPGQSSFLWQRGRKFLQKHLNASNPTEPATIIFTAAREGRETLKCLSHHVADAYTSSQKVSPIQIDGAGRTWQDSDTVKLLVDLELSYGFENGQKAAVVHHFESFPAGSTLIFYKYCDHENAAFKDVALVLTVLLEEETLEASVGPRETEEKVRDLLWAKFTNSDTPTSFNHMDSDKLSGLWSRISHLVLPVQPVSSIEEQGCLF

As to `CC(C)N1C(=O)[C@@]2(Cc3ccccc31)c1ccccc1C(=O)N(Cc1ccccc1C(F)(F)F)[C@H]2c1ccc(CO)cc1`, the composite z-score was 1.31 in assay [1]; 2.23 in assay [5]; -0.269 in [7]; 0.841 in assay [8]; 0.99 in [9]; 0.116 in assay [10]. In addition, the z-score in assay [2] was -0.0493 (inactive); in assay [3], -0.706 (inactive); in assay [4] it was -1.81 (inactive); in assay [6] it was -0.569 (inactive).

Turning to `N#Cc1ccc(NN2C(C(O)c3ccc(B(O)O)cc3)C=CC3CN(c4ccccc4)C(=O)C32)cc1` (stereo not given), the composite z-score in [1] is -0.188; in [5], 0.847; in assay [7], -0.0576; in assay [8], -0.345; in assay [9], 0.0787; in assay [10], -0.0828. Also, the z-score in [2] was 0.587 (inactive); in assay [3], 0.896 (inactive); in [4], 1.88 (inactive); in [6], 1.28 (inactive).

Turning to `C[N+](C)(C)CCCC[C@@H]1NC(=O)[C@H]2C[C@@H](C(=O)O)[C@@H](c3ccc(O)cc3)N2C1=O`, the composite z-score in assay [1] is 0.777; in assay [5], 2.61; in [7], -0.0481; in assay [8], 0.447; in [9] it was 0.5; in assay [10], -0.158. The z-score in assay [2] is -1.56 (inactive); in assay [3], -1.28 (inactive); in [4], -0.5 (inactive); in assay [6], 1.26 (inactive).

`COc1ccc(C(=O)Nc2cccc(CN3C(=O)[C@]4(O[C@H](CC(=O)N(CCO)Cc5ccccc5)[C@@H]([Si](C)(C)c5ccc(OC)cc5)[C@@H]4C)c4ccccc43)c2)cc1`: the composite z-score in assay [1] was 1.05; in assay [5], 1.69; in assay [7], 0.0553; in [8], 0.701; in [9], 0.255; in assay [10] it was -0.0251. In addition, the z-score in [2] was 1.22 (inactive); in assay [3], 0.706 (inactive); in [4], 3.65 (inactive); in assay [6] it was 0.854 (inactive).

As for `CC(=O)NCCCC[C@@H]1NC(=O)[C@H]2C[C@@H](C(=O)O)[C@@H](c3cccc(OCCO)c3)N2C1=O`, the composite z-score is 1.54 in [1]; 2.49 in assay [5]; 0.122 in assay [7]; 1.58 in [8]; 1.11 in assay [9]; 0.189 in assay [10]. The z-score in [2] is 0.341 (inactive); in assay [3], -0.198 (inactive); in assay [4] it was -0.453 (inactive); in assay [6] it was -0.147 (inactive).

As for `[N-]=[N+]=Nc1ccccc1C[C@@]1(C(=O)NCC(O)CO)N=C(c2ccc(OCCCO)cc2)O[C@@H]1c1ccccc1N=[N+]=[N-]` (stereo not given in full), the composite z-score came to 0.9 in assay [1]; 3.37 in assay [5]; 0.285 in [7]; 0.0196 in [8]; 0.298 in assay [9]; 0.0001 in assay [10]. For the same molecule, the z-score in assay [2] was -0.961 (inactive); in assay [3] it was 0.0801 (inactive); in assay [4], 0.23 (inactive); in assay [6], 0.616 (inactive).

Turning to `C=C(COC)C(=O)CC[C@H](OC(C)=O)c1ccc(CO)o1`, the composite z-score is -0.451 in [1]; 2 in [5]; -0.0963 in assay [7]; 1.31 in assay [8]; 0.651 in assay [9]; -0.067 in assay [10]. Further, the z-score in assay [2] is -1.16 (inactive); in [3], -0.603 (inactive); in assay [4], -1.46 (inactive); in assay [6] it was 1.5 (inactive).

As to `O=C1OC[C@@H](c2ccccc2)n2cc(/C=C/c3ccccc3)cc21`, the composite z-score in assay [1] was -0.329; in assay [5], -0.0278; in assay [7] it was -0.0042; in [8] it was -0.364; in [9] it was -0.0623; in [10], -0.108. Moreover, the z-score in assay [2] was -0.154 (inactive); in assay [3], -2.68 (inactive); in assay [4] it was 0.614 (inactive); in assay [6], 1.45 (inactive).

For the molecule `O=C(NCCN1CCOCC1)[C@@H]1c2ccccc2C(=O)N(CC23CC4CC(CC(C4)C2)C3)[C@H]1c1ccc(CO)cc1`, the composite z-score in assay [1] was 1.55; in [5], 3.23; in [7], 0.0735; in assay [8], 0.495; in assay [9], 1.05; in [10], 0.0353. Also, the z-score in assay [2] is -0.43 (inactive); in assay [3], -1.27 (inactive); in assay [4] it was 0.223 (inactive); in [6] it was 0.534 (inactive).

`CCOC(=O)C[C@H]1[C@H](OC(=O)c2cc3ccccc3oc2=O)[C@@H](NC(=O)c2ccc(-c3ccccc3)cc2)c2cc(OCCCO)ccc2N1C(=O)Cc1ccc(OC)cc1`: the composite z-score is 1.2 in assay [1]; 1.93 in assay [5]; -0.212 in [7]; 0.421 in assay [8]; 1.11 in assay [9]; 0.148 in assay [10]. For the same molecule, the z-score in assay [2] was -0.792 (inactive); in [3], -0.398 (inactive); in assay [4], -0.077 (inactive); in assay [6], -0.423 (inactive).

With `COc1ccc(NN2C(C(O)c3ccccc3)C=CC3C(=O)N(C4CCCCC4)C(=O)C32)cc1` (stereo not given), the composite z-score was determined as 1.56 in assay [1]; 3.34 in assay [5]; 0.107 in assay [7]; 1.08 in assay [8]; 1.06 in [9]; 0.0953 in [10]. The z-score is -0.0673 (inactive) in assay [2], 0.991 (inactive) in assay [3], 1.34 (inactive) in assay [4] and 0.0456 (inactive) in [6].

Take `O=C1O[C@H](c2ccccc2)[C@H](c2ccccc2)N2[C@H]1[C@@H](C(=O)N1CCN(c3ncccn3)CC1)[C@]1(C(=O)Nc3ccc(C#CC4(O)CCCCCC4)cc31)[C@H]2c1ccc(O)cc1`: the composite z-score is 1.55 in assay [1]; 2.57 in [5]; -0.209 in [7]; 1.2 in assay [8]; 1.11 in assay [9]; -0.0225 in assay [10]. In addition, the z-score in assay [2] is 0.736 (inactive); in assay [3], -0.391 (inactive); in assay [4], 1.21 (inactive); in assay [6], 2.61 (inactive).

Regarding `O=C1NC(=O)C2C1C=CC(C(O)c1ccc(F)cc1)N2Nc1ccc(Cl)cc1Cl` (stereo not given), the composite z-score in assay [1] was 0.589; in assay [5] it was 3.02; in assay [7], 0.096; in assay [8], -0.749; in assay [9] it was 0.14; in assay [10] it was -0.123. The z-score in [2] was -25.3 (active); in assay [3], -7.26 (inactive); in [4], -0.0449 (inactive); in assay [6] it was -1.3 (inactive).

In the case of `CC1CC/C=C\[C@H]2OC34C=CCN(C(C)C)C(=O)[C@H]3N(C(C)CO)C(=O)[C@@H]4C2C(=O)O1` (stereo not given in full), the composite z-score in assay [1] was 0.216; in assay [5], 0.476; in assay [7], -0.172; in assay [8], 0.202; in [9], 0.41; in [10], -0.158. Moreover, the z-score is 0.0052 (inactive) in assay [2], 0.285 (inactive) in assay [3], -0.448 (inactive) in assay [4] and 1.62 (inactive) in [6].

For `CN(C)CCCCCCNC(=O)[C@@H]1C[C@@H]2C(=O)N[C@@H](CCCC[N+](C)(C)C)C(=O)N2[C@@H]1c1cccc(OCCO)c1`, the composite z-score in [1] is -0.357; in assay [5], 2.79; in assay [7], 0.141; in [8] it was -0.349; in assay [9], 0.363; in assay [10], -0.108. Also, the z-score in assay [2] is -3.6 (inactive); in assay [3], -1 (inactive); in assay [4], -1.17 (inactive); in assay [6], 0.797 (inactive).
